HEK293 viab = counter-screen for SNCA expression inhibitors: cell viability; HEK-293-SNCA-luc viability, GF-AFC fluorescence, 24 h; Potency, µM (series often up to 57.1 µM), hits mostly cytotoxic; 150,000 tested, 0.12% active; AID 1671193; also: nearly all actives have a fitted effect of over 30% in size
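Cytotoxicity counterscreen: after 24 h compound treatment of genome-edited SNCA-luciferase HEK-293 cells, live-cell protease substrate GF-AFC read by fluorescence after 30 min; activity scaled between DMSO (0%) and medium-only (-100%), curves Hill-fitted.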
KDM5B inhibitor = inhibitors of human KDM5B histone demethylase; Q9UGL1; KDM5B demethylase, FDH-coupled NADH fluorescence (FDH is formaldehyde dehydrogenase); Potency, µM (doses to about 57.7 µM), usual class: inhibitors; 220,000 tested, 2.6% active; also: nearly all actives have a fitted effect of over 70% in size
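Here, H3K4me3 peptide (12.5 µM in substrate mix) is demethylated by KDM5BΔAP, 200 nM final, after 10 min compound exposure. Formaldehyde product is coupled through FDH (0.25 U/mL in mix) to NADH fluorescence; 30-min ΔRFU feeds dose-response curves.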
SNCA expr inhib = SNCA gene expression inhibition | HEK-293 SNCA-luciferase knock-in, luminescence, 24 h | Potency, µM (titrated, usually from 57.2 µM), hits mostly inhibitors | 140,000 tested, 0.17% active | AID 1671194; also: nearly all actives have a fitted effect of over 45% in size
IP6K1 inh = blocks human inositol hexakisphosphate kinase 1; Q92551; IP6K1 kinase, ADP-Glo luminescence, 2 h; active compounds read low; activity change, % (series mostly up to about 58 µM); 140,000 tested, 0.81% active; in the data active = activity change below about -25%
Target sequence (Q92551 whole entry, looked up): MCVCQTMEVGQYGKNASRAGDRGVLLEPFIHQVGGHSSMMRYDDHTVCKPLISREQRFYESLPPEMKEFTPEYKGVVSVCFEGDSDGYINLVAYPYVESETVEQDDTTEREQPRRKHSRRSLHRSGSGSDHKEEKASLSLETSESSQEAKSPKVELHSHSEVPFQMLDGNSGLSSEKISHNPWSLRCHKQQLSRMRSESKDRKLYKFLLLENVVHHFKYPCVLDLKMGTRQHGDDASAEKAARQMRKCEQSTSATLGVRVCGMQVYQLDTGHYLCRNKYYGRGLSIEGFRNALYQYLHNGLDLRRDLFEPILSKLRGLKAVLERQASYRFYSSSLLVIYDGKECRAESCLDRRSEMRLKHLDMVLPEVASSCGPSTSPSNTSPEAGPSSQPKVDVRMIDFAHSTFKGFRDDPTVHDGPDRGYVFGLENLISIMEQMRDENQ
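ADP-Glo luminescence measures ADP made by human IP6K1 during a 2 h RT reaction with ATP/IP6 (mix at 1.3 mM/130 uM); top library doses 57.5 and 19.1 uM final.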
Of the large screens only hits and unclear results are named; the others gave an inactive call. Only some compounds are listed: those with a hit (about 2.9% of all), similar ones and a draw of the others. Unless noted, calls follow the shape of the dose curve; as a rule, active = well fitted curve in the direction sought with a large enough effect; inconclusive = small, poorly fitted or top-dose-only effect, or another doubt; inactive = no such curve, though single readings can be large; an effect the other way counts as inactive or inconclusive.

Cc1c(-c2ccccc2F)[nH]c2ccc(CNC(=O)CCc3cnccn3)cc12	KDM5B inhibitor 13µM
COc1ccc(-c2cc3nc4c(c(=O)n3[nH]2)CN(C(=O)CCCc2nc3ccccc3s2)CC4)cc1	KDM5B inhibitor 31.6µM, SNCA expr inhib inconclusive
COCCn1ccc2c(C3=CCOCC3)nc(-c3cccc4[nH]ccc34)cc21	HEK293 viab inconclusive, KDM5B inhibitor 35µM
O=C(Nc1ccc(Cl)cc1)c1cc2n(n1)CC(c1ccc3c(c1)OCO3)OC2 (centres undefined)	KDM5B inhibitor 28µM
Cc1c(-c2ccc(F)cc2)[nH]c2ccc(CNC(=O)c3cnn(C)c3)cc12	KDM5B inhibitor 32µM
O=C(CC1CCCC1)N1C[C@@H](CO)[C@@H]2Oc3c(F)cccc3[C@@H]21	none (no result: HEK293 viab, KDM5B inhibitor, SNCA expr inhib)
CN1CCN(C(=O)CC[C@H]2CNC(=O)[C@@H]3[C@@H](CCN3Cc3ncc[nH]3)N2C)CC1	none
COC(=O)CNC(=O)c1cc(-c2ccccc2OC)c2nncn2n1	none
CCN1C(=O)S/C(=C/c2cn(CC(=O)OC)c3ccccc23)C1=O	none (no result: HEK293 viab, SNCA expr inhib, IP6K1 inh)
O=[S+]1([O-])N(Cc2ccccc2)C[C@H](O)[C@]12CCN(Cc1ccc(OC(F)F)cc1)C2	none (no result: HEK293 viab, KDM5B inhibitor, SNCA expr inhib)
CCOC(=O)C1(Cc2ccc(F)cc2)CCCN(C(=O)c2cc3nc(C)cc(C)n3n2)C1 (centres undefined)	KDM5B inhibitor 32µM
O=C(C1CCCN(c2nc3ncccc3o2)C1)N1CCOCC1 (centres undefined)	KDM5B inhibitor 39.8µM
CNC(=O)c1cn2cc(-c3cccc(C(F)(F)F)c3)sc2n1	none (no result: KDM5B inhibitor)
O=c1c2nc(-c3ccccc3F)ccc2ncn1Cc1ccccn1	KDM5B inhibitor inconclusive
CC(C)n1nc(C(=O)NCCCN2CCCC2=O)c2ccccc2c1=O	none (no result: HEK293 viab, SNCA expr inhib, IP6K1 inh)
O=C(NCc1ccc2c(c1)OCO2)c1ccc(-c2ccc(N3CCSCC3)nc2)cc1	KDM5B inhibitor 28µM
O=C(NC1CCCN(c2ccc3nnc(-c4ccccc4)n3n2)C1)c1cccnc1 (centres undefined)	none (no result: HEK293 viab, KDM5B inhibitor, SNCA expr inhib)
CC(=O)N1CCCC2(C1)CN(C)c1ccc(C(=O)NCCc3ccccc3)cc12 (centres undefined)	KDM5B inhibitor 35.5µM
CCc1cccc(NC(=O)c2ccc3c(c2)N(CC)C2CCCCCN2C3=O)c1 (centres undefined)	KDM5B inhibitor inconclusive
COC(=O)CNC(=O)c1nc(-c2ccc(F)cc2)c2ccccn12	KDM5B inhibitor 39.8µM
O=C(c1ccc(=O)[nH]c1)N1CCC(C(=O)N2CCc3c(nc4cc(-c5ccccc5)[nH]n4c3=O)C2)CC1	KDM5B inhibitor inconclusive
Cn1cccc1CN1CCCCCNC(=O)[C@@H]2CCC[C@@H]21	none
CC(C)CNC(=O)c1ccc2c(c1)C1(CCCN(CC3CC3)C1)CN2C (centres undefined)	KDM5B inhibitor 35.5µM
COCCNC(=O)c1nc(-c2ccsc2)c2ccccn12	KDM5B inhibitor 40µM
COC(=O)CNC(=O)c1nc(-c2ccc(F)cc2)c2cnccn12	KDM5B inhibitor 39.8µM
COc1ccccc1C(=O)N1CC(CN2C(=O)c3c(c(C)nn3-c3ccccc3)C2C2CC2)C1 (centres undefined)	none (no result: HEK293 viab, KDM5B inhibitor, SNCA expr inhib)
O=C(CN1C(=O)COc2ccc(S(=O)(=O)N3CCCCCC3)cc21)Nc1cccc(Cl)c1	HEK293 viab inconclusive, SNCA expr inhib 10µM
O=C(NCc1cccs1)c1nc(-c2ccsc2)c2ccccn12	KDM5B inhibitor 40µM
Cc1nnc2ccc(N3CCCC(NC(=O)c4ccccc4F)C3)nn12 (centres undefined)	none (no result: HEK293 viab, KDM5B inhibitor, SNCA expr inhib)
CCCOc1ccccc1C(=O)N(Cc1ccc(C)cc1)C1CCS(=O)(=O)C1 (centres undefined)	none (no result: HEK293 viab, SNCA expr inhib, IP6K1 inh)
COc1cccc(NC(=O)c2cnc3c(c2)N(C(=O)Cc2cn(C)c4ccccc24)CCC3)c1	HEK293 viab inconclusive, KDM5B inhibitor inconclusive
Cc1ccc2c(c1)cc1c(=O)n(Cc3ccc(Cl)cc3)nc(C)n12	KDM5B inhibitor inconclusive
O=C1[C@H](Cc2ccc(O)cc2)N2C(=O)CCN(C(=O)NCc3ccccc3)[C@H]2CN1Cc1cccc2ccccc12	HEK293 viab 24.1µM, SNCA expr inhib inconclusive (no result: KDM5B inhibitor, IP6K1 inh)
CCc1ccc(N2CC(c3noc(-c4cc(OC)c(OC)c(OC)c4)n3)CC2=O)cc1 (centres undefined)	KDM5B inhibitor 32µM, SNCA expr inhib inconclusive
Cc1cc(C)c(CNC(=O)c2cc(-c3ccccc3C)cc3ncn(C)c23)c(=O)[nH]1	KDM5B inhibitor inconclusive
CCN1C[C@H]2COc3ccccc3[C@H]2N(C(=O)COC)CCC1=O	none (no result: HEK293 viab, KDM5B inhibitor, SNCA expr inhib)
CN(C)c1cccc(C(=O)NC2CCN(c3cc(-c4ccccc4)[nH]n3)C2)c1 (centres undefined)	KDM5B inhibitor 25µM
O=C(O)CCc1ccncc1	none (no result: HEK293 viab, SNCA expr inhib, IP6K1 inh)
Cc1nc2ncccn2c1C(=O)N[C@H]1[C@H]2CCO[C@H]2[C@@H]1N(C)C	KDM5B inhibitor 32µM
COC(=O)[C@@H]1Cc2c([nH]c3ccccc23)[C@H]2C[C@@H](NC3CC3)C[C@@H](c3ccc(F)cc3)N21	HEK293 viab inconclusive, SNCA expr inhib 28.2µM
CC1(CCCCc2ccccc2)COc2ccc(C(=O)NCc3cnccn3)cc2N1 (centres undefined)	none
OCC1CN(c2ncccn2)CC12CCN(Cc1ccco1)CC2 (centres undefined)	KDM5B inhibitor 28µM
CCOCC(=O)Nc1nn(-c2ccc(F)cc2)c2cccc(N3CCOC3=O)c12	KDM5B inhibitor 25µM
CC(C)CCNc1nc(-c2ccc(O)c(C(N)=O)c2)cs1	none (no result: HEK293 viab, SNCA expr inhib, IP6K1 inh)
CCOC(=O)[C@@H]1CN(C(=O)c2cccs2)[C@H]2c3ccccc3O[C@@H]12	none (no result: HEK293 viab, KDM5B inhibitor, SNCA expr inhib)
Cc1c(-c2ccccc2F)[nH]c2ccc(CNC(=O)CCc3cc(=O)[nH]o3)cc12	KDM5B inhibitor inconclusive, SNCA expr inhib inconclusive
Cc1ccc(-c2cccc(CN3CCCC3C(=O)NC3CCC3)c2)cc1Cl (centres undefined)	none (no result: HEK293 viab, KDM5B inhibitor, SNCA expr inhib)
CSc1ccc(NC(=O)CC2C=CCC2)cc1 (centres undefined)	none (no result: HEK293 viab, SNCA expr inhib, IP6K1 inh)
CCCCNC(=O)c1nnn2cc(-c3ccc(Cl)cc3)[nH]c(=O)c12	KDM5B inhibitor 8.91µM
Cc1ccc(C)c(C(=O)N[C@@H]2CN(c3ncccn3)C[C@H]2CN(C)C)c1	KDM5B inhibitor 22µM
O=C(c1ccccc1Cl)N1CCN(c2nc3ncccc3o2)CC1	KDM5B inhibitor 20µM
Cc1noc(C)c1-c1ccc2c(n1)CN(Cc1ccc(C(F)(F)F)cc1)C(=O)CO2	none
Cc1noc(C)c1[S+](=O)([O-])N1CCC2(CC1)CC(c1cccc(C(F)(F)F)c1)=NO2	none (no result: HEK293 viab, KDM5B inhibitor, SNCA expr inhib)
CCCCCCn1nc(C(=O)Nc2ccc(OC)c(OC)c2)c2ccccc2c1=O	none (no result: HEK293 viab, SNCA expr inhib, IP6K1 inh)
COC(=O)NC1CCN(c2nccc(Nc3ccccc3OC)n2)CC1	none (no result: KDM5B inhibitor)
COc1ccc2cc(-c3nc(-c4ccccc4F)no3)c(=O)oc2c1	none (no result: HEK293 viab, SNCA expr inhib, IP6K1 inh)
O=C(c1cnn2ccccc12)N1CCC(Cc2cccc(CO)c2)C1 (centres undefined)	KDM5B inhibitor 28µM, SNCA expr inhib inconclusive
COC(=O)[C@@H]1Cc2c([nH]c3ccccc23)[C@H]2C[C@H](NCCNC(C)=O)C[C@@H](c3ccccc3)N21	KDM5B inhibitor 28µM
COc1ccc(Cc2nc3nccc(-c4ccc(OC)c(OC)c4)n3n2)cc1	KDM5B inhibitor 20µM
COc1ccc(C)cc1-n1nnc(-c2nc(-c3ccccc3C)no2)c1N	none (no result: HEK293 viab, SNCA expr inhib, IP6K1 inh)
Cc1oc(-c2ccccc2)nc1Cn1ccn2nc3c(c2c1=O)CCCC3	KDM5B inhibitor 28µM
O=C(O)Cn1ccc2cc(OCC3CCN(C(=O)OC4CCCC4)CC3)cnc21	KDM5B inhibitor 35.5µM
Cc1ccc(CN2CC[C@@H]3[C@H]2C(=O)NC[C@H](CCC(=O)N2CCN(c4ccccn4)CC2)N3C)cc1	KDM5B inhibitor 32µM
CSc1ccc(/C=C/c2nc3ccccc3n2S(=O)(=O)c2cccc(Cl)c2)cc1	KDM5B inhibitor inconclusive, SNCA expr inhib inconclusive, IP6K1 inh -41
